From publication PMC5540273 (PLoS ONE, 2017)

What was measured:
Settings in all cases: concentration: 1 μM, replicates: in singlicate; n = 1
EPHB4 = tested on: EPHB4
EPHB6 = tested on: EPHB6
ERBB2 = tested on: ERBB2
ERBB3 = tested on: ERBB3
ERBB4 = tested on: ERBB4
ERK1 = tested on: T1, ERK1
T1 construct: gene MAPK3

ERK2 = tested on: T2, ERK2
T2 construct: gene MAPK1

ERK3 = tested on: T3, ERK3
T3 construct: gene MAPK6

ERK4 = tested on: T4, ERK4
T4 construct: gene MAPK4

ERK5 = tested on: T5, ERK5
T5 construct: gene MAPK7

ERK8 = tested on: T6, ERK8
T6 construct: gene MAPK15

ERN1 = tested on: ERN1
FAK = tested on: T7, FAK
T7 construct: gene PTK2

FER = tested on: FER
FES = tested on: FES
FGFR1 = tested on: FGFR1
FGFR2 = tested on: FGFR2
FGFR3 = tested on: FGFR3
FGFR4 = tested on: FGFR4
FGR = tested on: FGR
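Also: KINOMEscan kinase panel screen.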

SMILES	%Inh (EPHB4) [%]	%Inh (EPHB6) [%]	%Inh (ERBB2) [%]	%Inh (ERBB3) [%]	%Inh (ERBB4) [%]	%Inh (ERK1) [%]	%Inh (ERK2) [%]	%Inh (ERK3) [%]	%Inh (ERK4) [%]	%Inh (ERK5) [%]	%Inh (ERK8) [%]	%Inh (ERN1) [%]	%Inh (FAK) [%]	%Inh (FER) [%]	%Inh (FES) [%]	%Inh (FGFR1) [%]	%Inh (FGFR2) [%]	%Inh (FGFR3) [%]	%Inh (FGFR4) [%]	%Inh (FGR) [%]
Cc1nccc(-c2c(-c3ccc(F)cc3)ncn2CCCN2CCOCC2)n1.Cl [SB-282975]	0	15	0	34	0	6	8	0	96.5	25	9	0	35	26	12	38	22	33	0	0
O=c1cc(N2CCOCC2)nc2n(Cc3cccc(Cl)c3Cl)c3ccccc3n12 [GSK2299009]	0	33	6	0	10	0	15	26	45	0	0	18	0	49	0	31	4	10	21	17
COC(=O)C(Cc1ccccc1)NC(=O)NC1CCN(c2ccnc(Nc3ccc(F)cc3)n2)C1 (centres unmarked) [GSK1379714]	0	72	51	28	42	14	0	0	12	0	0	0	0	30	0	0	51	26	0	0
CC(=O)c1c(C)c2cnc(Nc3ccc(N4CCNCC4)cn3)nc2n(C2CCCC2)c1=O	23	17	9	0	0	0	0	89	25	0	17	0	0	4	0	2	0	0	0	20
CC[C@@H]1CO[C@H](C(=O)Nc2ccccc2)CN1c1cc(-c2ccc3c(N)n[nH]c3c2)nc(NC)n1 [GSK2376236]	16	3	8	0	18	0	0	8	42	7	0	19	0	27	9	0	0	41	19	31
Cc1ccc(NC(=O)c2ccc(Cl)cc2)cc1-c1ccc(C(=O)Nc2ccncc2)cc1 [GSK1398467]	30	0	30	0	12	0	0	0	19	0	0	0	0	24	0	0	0	7	18	40
CC(C)c1ccc(O)cc1Nc1ccnc2ccc(C(F)(F)F)cc12 [GW482059]	0	0	10	0	0	0	0	0	0	0	17	8	0	14	0	10	2	5	57	9
Fc1ccc(-c2nc[nH]c2-c2ccncc2)cc1 [SB-217360]	0	3	41	5	10	2	0	0	12	0	4	43	0	23	0	0	0	0	0	0
Fc1ccc(-c2nn3cccc(F)c3c2-c2ccncc2)cc1 [GW475620]	10	0	39	0	30	21	10	0	4	0	15	0	1	17	0	23	25	6	0	15
COc1ccc(Nc2nccc(N3CCC(NC(=O)C(C)c4ccc(Cl)cc4)C3)n2)cc1 (centres unmarked) [GSK1379735]	7	18	11	9	0	0	0	0	0	0	44	0	0	28	12	8	36	17	3	10
CNC(=O)c1ccc(C)c(-n2c(C)cc(OCc3ccc(F)cc3F)c(Br)c2=O)c1	0	0	0	0	13	0	0	0	0	0	13	0	0	18	0	0	0	0	0	0
O=c1cc(N2CCOCC2)nc2n(Cc3ccccc3F)ccn12 [GSK2297428]	3	11	0	0	0	0	0	0	19	0	0	7	0	36	0	0	12	10	0	4
CCn1c(-c2ccccc2)nc2cnccc21 [SB-733416]	16	0	0	0	0	0	18	0	0	37	23	0	2	18	0	18	0	0	23	22
CNCc1ccc2nc(NC(=O)c3ccc(C(C)(C)C)cc3)cn2c1	1	6	17	31	9	1	0	0	0	6	2	9	3	1	1	0	0	6	0	0
Nc1cccc(-c2ccc3c(N)n[nH]c3c2)n1 [GSK2192730]	5	0	0	0	0	0	0	0	35	8	0	24	0	0	0	0	0	0	0	10
COc1cccc(C2=C(Nc3cc(Cl)c(O)c(Cl)c3)C(=O)NC2=O)c1 [SB-390767]	18	46	0	3	4	0	0	0	0	0	37	17	0	0	0	0	53	41	29	22
COc1ccc(CSc2nnc(-c3ccc4nccn4c3)o2)cc1C(F)(F)F	16	0	0	9	0	0	0	18	0	1	39	0	0	4	14	4	4	0	0	19
CN1c2ccc(-c3ccc(C(N)=O)cc3)cc2-c2[nH]ncc2S1(=O)=O	18	23	12	14	14	0	4	0	0	0	17	0	–	8	11	5	0	0	0	20
O=C(Nc1n[nH]c2cc(-c3ccsc3)ccc12)C1CC1 [SB-732932]	9	18	0	5	9	0	7	0	1	3	92.4	8	6	0	0	1	0	3	0	13
COc1ccc(-c2coc3ccc(-c4nnc(C)o4)cc23)cc1	24	0	0	0	0	0	0	0	1	1	0	0	0	0	22	0	4	4	0	36
CNc1nc(-c2ccc3c(N)n[nH]c3c2)cc(N2C[C@@H](C(=O)NC3CCCCC3)OC[C@H]2C)n1 [GSK2375584]	14	0	27	15	24	0	1	0	8	0	0	0	0	34	0	13	27	27	7	17
